This is a sample that favours compounds with a hit; in the whole collection about 4% have one here.
TRPM1 prom inh = reduces MITF-dependent TRPM1 promoter luciferase signal; 330,000 tested, 0.83% active; inhibition, % at 12.5 µM; SK-MEL-5 TRPM1 promoter luciferase, 24 h; AID 488899;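 active = mean inhibition across replicates of 60% or more, whatever share of single replicates reaches that level; inconclusive = some that reach 60%, reason not given; inactive = mean inhibition across replicates below 60%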
PAX8 reporter = inhibitors of PAX8 transcriptional activity in RMG-I cells. RMG-I TPO-luciferase reporter, SteadyGlo, 24 h. inhibition, % at 12.6 µM. 360,000 tested, 1.2% active. AID 652154;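 active = mean replicate inhibition at least 60% with every replicate also reaching 60%; inconclusive = only one of the two criteria is met; inactive = mean below 60% and not all replicates reaching 60%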;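 also: luciferase light reporting Pax8 driven TPO promoter activity; plate controls were median of neutral control wells for no effect and mitoxantrone controls for full effect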
MITF act = MITF TRPM1 promoter activation in melanoma cells | SK-MEL-5 TRPM1-promoter luciferase, 24 h; % of positive control, neutral wells = 0 | activation, % at 12.5 µM | 300,000 tested, 0.75% active | AID 588334;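 active = mean activation of at least 80% with every replicate also reaching 80%; inconclusive = mean reaches 80% but some replicate falls short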;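 also: 0% = neutral control wells and 100% = parthenolide positive control wells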
esBAF inh = SWI/SNF esBAF complex inhibition; mouse ES cells, Bmi1-luciferase knock-in reporter, 24 h; 100% = twice the neutral-well signal; reporter increase, % at 12.5 µM; 350,000 tested, 2% active; in the data active = activation above about 40%; inconclusive = no clear call, values can overlap the other calls;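 also: 0% = median of the plate's neutral control wells and 100% = double that signal; a rise in the Bmi1 reporter signal indicates esBAF inhibition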
EWS-Fli block = inhibitors of EWS/Fli oncoprotein transcriptional activity; A673 NR0B1-luciferase reporter, viability-normalised; 350,000 tested, 0.67% active; inhibition, % at 12.6 µM; AID 651661;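 active = mean inhibition of at least 50% after viability correction, with every replicate also passing that limit; inconclusive = mean reaches 50% but only one of two replicates passes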;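 also: firefly luciferase signal divided by Alamar Blue viability fluorescence both relative to DMSO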
Wnt bcat act = Wnt/beta-catenin pathway activation; Wnt/beta-catenin reporter cell assay, activator, plate reader; activation, % at 9.35 µM; 300,000 tested, 1.2% active; in the data active = activation above about 30%, passing the limit was not always enough; inconclusive = no clear call, values can overlap the other calls;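 also: 0% = neutral control wells and 100% = positive control wells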
Starred values were filed as active, the others as inactive; ? = inconclusive; . = no result shown.

SMILES	TRPM1 prom inh	PAX8 reporter	MITF act	esBAF inh	EWS-Fli block	Wnt bcat act
Cn1c2ccccc2c(=O)c2ccc(C#CC3(O)CCCCC3)cc21	15	9	-11	-37	57*	-5
Cn1cnc(C(=O)NC2CCN(C(=O)OC(C)(C)C)CC2)c1C(=O)NC1CCN(C(=O)OC(C)(C)C)CC1	-14	-1	12	.	-5	1
CN(C)c1cccc(/C=C(\C#N)c2ccccc2)c1	-34	-51	38	-7	55*	27
Cc1ccc(OCC(=O)c2cc(C)n(CC(F)(F)F)c2C)c([N+](=O)[O-])n1	4	-5	-6	.	-3	-2
Cc1ccccc1S(=O)(=O)N1[C@@H]2CNC[C@H]1C2c1ccc(-c2ccncc2)cc1 (some centres undefined)	.	6	.	.	8	.
CO[C@@H]1CN(C)C(=O)c2cc(NC(C)=O)ccc2OC[C@H](C)N(Cc2cncnc2)C[C@@H]1C	.	.	.	1	2	.
c1cncc(-c2nc(-c3ccc4c(c3)OCO4)cs2)c1	-73	.	85*	52*	.	32*
CC=Cc1ccc2n(c1=O)C[C@H]1[C@H](CO)[C@@H](C(=O)NCC3CC3)N(C(C)=O)[C@@H]21 (mixture of isomers)	.	.	.	.	-17	.
CCN(C(=O)COC(=O)/C=C/c1nc2ccccc2s1)c1c(N)n(Cc2ccccc2)c(=O)[nH]c1=O	-17	14	20	18	-6	9
Cc1ccccc1-c1nc(-c2cccnc2)no1	-38	-93	.	9	.	48*
C[C@H]1CCCCO[C@H](CN(C)Cc2ccc(Cl)c(Cl)c2)[C@@H](C)CN([C@@H](C)CO)C(=O)c2cc(NS(=O)(=O)c3ccccc3)ccc2O1	.	5	.	.	15	.
Cc1ccccc1C(=O)Oc1ccc2ccc(O)cc2c1	-89	-154	.	62*	-78	-2
Cc1cc(C(=O)CSc2ncccn2)c(C)n1Cc1ccco1	-31	-194	33	28	-57	20
C[C@@H]1CN([C@H](C)CO)S(=O)(=O)c2ccc(-c3ccc(F)cc3)cc2O[C@@H]1CN(C)C	.	.	.	-1	-2	.
CSc1ccc(CNc2ccc(C)cc2)cc1	-61	.	59	55*	.	.
COc1ccc(/C=C2\CCC(C3CCCC3)C2=O)cc1 (centres undefined)	-91	-87	98*	56*	-7	-1
COc1ccc(NC(=O)N(C)C[C@@H]2Oc3ncc(-c4ccc(C#N)cc4)cc3C(=O)N([C@H](C)CO)C[C@H]2C)cc1	.	.	.	2	-14	.
CCn1c(CCNC(=O)c2cccs2)nnc1SCC(=O)Nc1cccc(Cl)c1	5	17	.	.	.	-3
COc1cc(-c2onc3ccc(Br)cc23)cc(OC)c1OC	1	26	-5	.	56*	-2
Cc1ccc(NCc2ccccc2)cc1	-17	-35	20	.	-39	9
O=C(Nc1cccnc1)c1cn(-c2ccccc2)nc1-c1cccs1	-56	.	59	58*	.	29
Nc1c(C(=O)Nc2nc3ccccc3s2)sc2nc(-c3cccs3)ccc12	?	.	-67	-13	.	2
Cc1ccc2cc3c(N)c(C(=O)N4CCOCC4)sc3nc2c1	-13	.	11	.	.	59*
O=C(O)CCC(=O)OCc1c(-c2ccccc2)ncc2ccccc12	-2	34	4	1	-1	0
C[C@@H]1CN([C@@H](C)CO)S(=O)(=O)c2ccc(-c3cccnc3)cc2O[C@@H]1CN(C)C(=O)C1CCCCC1	.	.	.	-3	-2	.
SMILES	TRPM1 prom inh	PAX8 reporter	MITF act	esBAF inh	EWS-Fli block	Wnt bcat act
CC[C@H](C)[C@@H](CN[C@H](C)CNC)NCCC(c1ccccc1)c1ccccc1	90*	75*	-90	8	17	-10
O=C1CCC(=O)N1CCSC(=S)N1CCOCC1	5	2	.	.	3	35*
O=C(N/N=C/c1cc(Br)ccc1O)C(=O)Nc1ccccc1OC(F)(F)C(F)F	66*	.	-65	-45	.	.
C[C@@]12C(=O)Nc3cc(F)ccc3C(=O)N1[C@H]1c3cc(Br)ccc3OC[C@@H]1[C@@H]2c1ccccc1	10	-2	-12	-5	50	-2
Nc1nc(Sc2c([N+](=O)[O-])cc(C(F)(F)F)cc2[N+](=O)[O-])n[nH]1	4	21	-4	.	55*	-20
Cc1cc(NC(=O)CSc2nc(-c3cccs3)nc3ccccc23)no1	11	27	-10	-16	58*	-9
O=C(NC[C@H]1[C@@H](c2ccccc2)[C@@H](CO)N1Cc1ccccn1)C1CC1	.	8	.	0	-2	.
CCOc1ccc(N(CC(=O)Nc2ccc(C)c(C)c2)S(C)(=O)=O)cc1	-43	-114	39	84*	-118	13
COc1cccc(C(=O)Nc2ccc3c(c2)OC[C@H](C)NC[C@@H](C)[C@@H](OC)CN(C)C3=O)c1	.	.	.	-2	1	.
